Compound activity deposited in PubChem BioAssay by The Scripps Research Institute Molecular Screening Center.
Most compounds without a hit are left out; they make up all but 4.5% or so of the library.
hgDAF12 agonist = hgDAF-12 agonism, primary luciferase screen. HEK293 GAL4-hgDAF12 UAS-luciferase reporter, agonist luminescence; normalized to butyrate control. activation, % at 6.8 µM. 1.8% of 370,000 active. AID 687014;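 active = activation above a cutoff set at the mean of all screened compounds plus 3 SD, cut at about 10% in these data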
hcDAF12 agonist = activators of H. contortus DAF-12 nuclear receptor; activation, % at 6.8 µM; 1.4% of 370,000 active; AID 652067; HEK293 hcDAF-12 lit1-tk-luc reporter, luminescence; 0% DMSO, 100% Δ7-dafachronic acid;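 active = activation above the mean of all tested compounds plus 3 SD, cut at about 5.5% in these data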
FXN GAA850 act = activators of GAA850 frataxin (FXN) promoter. activation, % at 6 µM. 0.56% of 360,000 active. HEK293 lucGAA850 FXN promoter luciferase reporter, 24 h; percent of 10 µM SAHA response. AID 540364;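 active = activation above the average of all compounds screened plus 3 SD, cutoff fixed separately per campaign, cut at about 7.5% in these data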
ssDAF12 agonist = S. stercoralis DAF-12 activation, primary screen. activation, % at 6.8 µM. AID 652126. HEK293 ssDAF-12/GRIP1 lit1-tk-luc reporter, luminescence; % of 3 µM dafachronic acid response. 1% of 370,000 active;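 active = activation above the mean over all tested compounds plus 3 SD, cut at about 0.9% in these data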
DAX1 inh-1 = DAX1 (NR0B1) inhibition, primary screen | inhibition, % at 6.8 µM | 1.1% of 370,000 active | HEK293T StAR-luciferase reporter, SF-1/DAX-1 repression relief;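 active = inhibition above the mean over all tested compounds plus 3 SD, cut at about 3.6% in these data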;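 also: higher inhibition means more luminescence from relief of DAX-1 repression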
DAX1 inh-2 = inhibits human nuclear receptor DAX1; P51843; HEK293 Gal4-DAX1 luciferase reporter, luminescence; inhibition, % at 6.75 µM; 0.99% of 340,000 active;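 active = inhibition above the mean over all tested compounds plus 3 SD, cut at about 4.2% in these data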;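 also: inhibition shows as a rise in luminescence from relieved DAX1 repression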
Target sequence (P51843 207-470 limits assumed): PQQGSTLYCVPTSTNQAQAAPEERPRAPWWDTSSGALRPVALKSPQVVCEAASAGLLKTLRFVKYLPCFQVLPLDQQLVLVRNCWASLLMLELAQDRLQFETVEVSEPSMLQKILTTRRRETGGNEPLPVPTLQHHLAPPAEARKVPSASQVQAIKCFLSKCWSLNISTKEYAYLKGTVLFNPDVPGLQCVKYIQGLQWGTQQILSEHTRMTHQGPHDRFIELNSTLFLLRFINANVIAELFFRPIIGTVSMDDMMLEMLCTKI
Numbers stand for hits; – = inactive; · = not tested or not shown.

SMILES	hgDAF12 agonist	hcDAF12 agonist	FXN GAA850 act	ssDAF12 agonist	DAX1 inh-1	DAX1 inh-2
Oc1ccc(C=Nc2ccccc2-c2nc3ccccc3[nH]2)c(O)c1	–	–	–	–	–	–
O=C(CNS(=O)(=O)c1ccccc1)N/N=C/c1ccccc1[N+](=O)[O-]	–	–	–	–	–	–
c1cncc(-c2nnc(-c3cccs3)o2)c1	–	–	–	–	–	–
CCOC(=O)c1nnn(CC(=O)N2N=C(c3ccccc3)CC2c2ccccc2)c1C(=O)OCC (stereo unspecified)	–	–	–	–	–	5.1
CC1CC(c2ccccc2)=Nc2ccccc2N1 (stereo unspecified)	–	5.7	–	–	–	–
O=C(NCc1ccco1)c1ccc(-c2ccccc2Cl)o1	–	–	–	–	–	7.0
CCc1noc(C)c1C(=O)Nc1nc2ccc(F)cc2s1	–	–	–	–	3.9	–
O=C(Nc1ncc(Cc2ccccc2Cl)s1)C1CCCO1 (stereo unspecified)	12	–	–	–	–	–
Cc1ccnn1CCC(=O)N1CCCC(Nc2ccc(F)c(F)c2)C1 (stereo unspecified)	–	–	–	–	–	–
CC1(C)Cc2c(sc(NC(=O)Nc3ccccc3)c2C(N)=O)CO1	11	–	–	–	–	5.1
Cc1ccccc1CNC(=S)OC1CCC12CCC(c1ccccc1)CC2 (stereo unspecified)	–	–	·	–	–	·
O=C(c1ccc2c(c1)OCCCO2)c1cccs1	10	–	–	–	–	–
CCC(=O)Nc1c2c(nn1-c1ccc(F)cc1)CS(=O)(=O)C2	–	–	–	–	–	–
Cc1ccc(-c2nc(-c3ccccc3)no2)c(Cl)c1	–	–	–	–	–	–
NC(=O)c1ccc(Oc2ccc(C(N)=O)cc2)cc1	–	–	–	–	–	5.2
Cc1cc(NC(=O)c2ccccc2NS(=O)(=O)c2c(C)c(C)cc(C)c2C)no1	–	–	–	–	–	–
Cc1[nH]c2ccc(F)cc2c1CCN1C(=O)OC(C)(C)C1(C)O (stereo unspecified)	–	–	–	–	–	7.3
Cc1ccccc1CN[C@@H]1CC[C@@]23CCCN2C(=O)CCC[C@H]3C1	–	–	·	–	·	·
O=[N+]([O-])c1ncccc1OCCOc1ccc(Cl)cc1Cl	–	–	·	–	·	·
Cc1cccc(N2C(=O)c3cccc4c(N5CCCCC5)c([N+](=O)[O-])cc(c34)C2=O)c1C	–	–	–	–	–	–
CNc1nc(Cl)nc2c1ncn2-c1ccccc1	–	–	–	–	–	4.6
Cn1cnnc1Sc1ccc(C(=O)NCCC(c2ccccc2)c2ccccc2)cc1[N+](=O)[O-]	–	–	–	–	–	4.3
Cc1ccccc1N=Nc1ccc(O)c2ncccc12	–	–	–	–	–	–
CCCOC1CCCN(C(=O)CCc2nnc(Cc3cccc(C)c3)o2)C1 (stereo unspecified)	10.7	–	–	–	–	–
CCN(CC)CCNC(=O)c1cc2c(-c3cccc(OC)c3)nn(C)c2s1	–	–	–	1.2	–	–
SMILES	hgDAF12 agonist	hcDAF12 agonist	FXN GAA850 act	ssDAF12 agonist	DAX1 inh-1	DAX1 inh-2
O=C(CSc1nc2ccccc2nc1N1CCCCC1)N1CCN(C(c2ccccc2)c2ccc(Cl)cc2)CC1 (stereo unspecified)	–	–	·	–	–	·
Clc1nn2cnnc2c2ccccc12	–	–	–	–	–	6.2
Cc1cc(N2CCOCC2)ccc1/C=C1\SC(=O)N(C(C)C)C1=O	–	–	–	–	–	5.6
CC1(C)Cc2c(sc(NC(=O)C(=O)N3CCCC3)c2C(N)=O)CO1	–	–	–	–	–	–
CCCc1cn(-c2ccc3c(c2)[C@]2(CC(=O)N(C)C2c2ccccc2)C(=O)N3CC(C)C)nn1 (stereo partly specified)	–	–	·	–	–	·
CC(C)[C@H](NC(=O)OCc1ccccc1)C(=O)OCC(=O)N1CCN(c2ccc(F)cc2)CC1	–	–	–	–	–	–
Cc1ccc2nc(-c3ccc(Cl)cc3)c(Cc3ccsc3)n2c1	12.8	–	·	–	–	·
Cc1cc(NC(=O)c2ccc3c(c2)OCO3)no1	–	–	–	–	–	–
CC(=O)c1ccc(NC(=O)N2CCc3ccccc3C2)cc1	–	–	–	–	–	–
Cc1sc2nc(CSC(C)C(=O)Nc3ccccn3)[nH]c(=O)c2c1C (stereo unspecified)	–	–	–	–	4.0	–
Oc1ccc(N=Nc2ccc(Br)cc2)c(O)c1	–	–	–	–	–	–
COC(=O)Cc1ccc2c3ccccc3n(C)c2c1	–	5.8	–	–	–	–
Cc1ccc(NS(=O)(=O)c2ccc(Br)s2)nc1	–	–	–	1.3	–	–
O=C(CSc1nc2ccccc2c(=O)n1-c1ccc(Cl)cc1)N/N=C/C=C/c1ccccc1[N+](=O)[O-]	–	5.8	–	–	–	–
COc1ccccc1CCc1nnc(CCC(=O)N(C)Cc2cccc3cnccc23)o1	11	–	–	–	–	–
COc1ccc(C2/C=C\CN(C(=O)OCC3c4ccccc4-c4ccccc43)CC(=O)N2Cc2cccc(F)c2)cc1 (stereo unspecified)	–	–	–	–	3.7	–
O=C1C(Cl)=C(N2CCCCCC2)C(=O)N1c1ccc(Cl)cc1	–	–	–	–	–	–
CCN(c1ccc(NC(=O)COC(=O)c2ccc3ccccc3n2)cc1)C(C)C	–	–	–	0.9	–	–
C#CCNC(=O)C[C@H]1C[C@@]2(C(=O)OC)C(=C[C@H](COCc3ccccc3)O[C@@H]2C)N(Cc2ccco2)C1=O	–	–	·	–	–	·
O=C(NCc1csc(-c2cccs2)n1)c1ccccc1	–	–	–	–	–	–
Cc1ccc(CSc2nc3ccncc3n2CC(=O)Nc2cc(C)cc(C)c2)cc1	–	–	–	–	–	–
CCN(CC)CCn1c2ccccc2c2cnc(N)c(C#N)c21	–	–	–	–	3.9	–
N#C/C(=C\c1cc([N+](=O)[O-])c(N2CCOCC2)cc1N1CCOCC1)c1nc2ccccc2[nH]1	–	–	–	–	–	–
CCOCC(=O)NC(=O)N1C[C@H]2CON(C)[C@H]2C[C@H]1c1ccc(OC)cc1	–	–	·	–	–	·
Cc1cc(C)c(C(=O)CN2C(=O)NC3(CCC(C)CC3)C2=O)cc1C (stereo unspecified)	–	–	–	–	–	–
Cc1cc(Nc2ccc(F)c(Cl)c2)n2ncnc2n1	–	–	–	–	–	4.5
CC(=O)NC(CC(=O)OCC(=O)c1cc(C)ccc1C)c1ccccc1 (stereo unspecified)	–	–	–	–	4.3	–
